# Screening results as filed in PubChem BioAssay.
# eIF4E-4G inh: inhibitors of eIF4E and eIF4G interaction in translation initiation; 220,000 compounds, 0.37% hits; inhibition, % at 21.7 µM; TR-FRET eIF4E-eIF4GI(517-606) binding, 2 h; P63073+Q04637;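 active = inhibition above about 30%, limit read from the data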;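 also: 0% = full FRET control wells and 100% = background wells lacking eIF4GI fragment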
# 14-3-3 Bad PPI: disrupts binding of bovine 14-3-3 zeta to phospho-Bad peptide | 220,000 compounds, 0.71% hits | TR-FRET 14-3-3zeta/Dy647-pBad peptide displacement, 1 h | P63103 | inhibition, % at 21.7 µM;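 active = inhibition above about 70%, limit read from the data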;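 also: 0% = full 14-3-3 plus peptide FRET controls and 100% = background without 14-3-3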
# Mcl-1 Bim block: disrupts Bim peptide binding to human Mcl-1 | Q07820 | Bead-based flow cytometry, Bim peptide-Mcl-1 binding | inhibition, % at 10 µM | 190,000 compounds, 0.1% hits | AID 1009; in the data active = inhibition above about 40%;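 also: 0% = no compound tracer wells and 100% = peptide blocker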
# Mcl1-Noxa inh: Mcl-1/Noxa interaction inhibition; Q07820; TR-FRET Mcl-1/Noxa peptide binding, 2 h; inhibition, % at 21.7 µM; 220,000 compounds, 1.5% hits; AID 1022;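 active = compounds that cut the protein-peptide binding signal by more than 50% relative to plate controls in a single-dose test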;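 also: His-tagged Mcl-1 with rhodamine Noxa BH3 peptide and terbium anti-His antibody; 0% = Mcl-1 plus Noxa peptide wells and 100% = peptide-only wells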
# Mcl1 Bid PPI: Mcl-1/Bid interaction inhibition. 220,000 compounds, 0.97% hits. inhibition, % at 21.7 µM. TR-FRET Mcl-1/Bid-Dy647 peptide binding, 1536-well;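 active = compounds that cut the binding signal by more than half at the single screening dose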;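 also: His-tagged Mcl-1 with europium anti-His antibody binding Bid BH3 peptide; 0% = Mcl-1 plus peptide wells and 100% = peptide-only wells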
# Hck Nef HTS: blocks Nef-activated human Hck kinase; P08631; Recombinant Hck-YEEI plus Nef, Z-Lyte FRET kinase assay; inhibition, % at 20 µM; 220,000 compounds, 0.68% hits; AID 463187;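 active = Hck-Nef kinase inhibition above about 50%, limit read from the data; inactive = inhibition below that limit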;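 also: 0% = DMSO with Hck plus Nef and 100% = Hck alone without Nef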
# Starred values were filed as active, the others as inactive; . = no result given; [ ] = dose if it differs, or a comment. Shown are actives, neighbours in structure and some others; about 3.5% of the full set was active somewhere.
SMILES,eIF4E-4G inh,14-3-3 Bad PPI,Mcl-1 Bim block,Mcl1-Noxa inh,Mcl1 Bid PPI,Hck Nef HTS
CC(=O)N1C(C)(C)CC(=NOC(=O)c2ccccc2)CC1(C)C,-1,92*,-3,3,-4,2
Brc1ccc(C2Nc3cccc4cccc(c34)N2)o1,2,2,-1,65*,-1,1
CC1CCCCN1CC(=O)Nc1ccc(N2CCCCCC2)cc1 (stereo not drawn),15,51,-7,58*,36,37
O=S(=O)([O-])CCC[n+]1c(SCCCS(=O)(=O)O)sc2ccc(Cl)cc21,15,92*[fluorescence artefact?],-1,17,-14,6
Cc1ccc2cc(CCl)c(Cl)nc2c1,-8,-2,.,-15,-61,27
O=C(COC(=O)c1cnccn1)Nc1ccc2c(c1)OCO2,-10,-5,0,62*,-1,11
Cc1cc(C)c(S(=O)(=O)N2CCCOC2CNC(=O)C(=O)NCc2cccs2)c(C)c1 (stereo not drawn),1,-6,-3,7,12,35
Cc1cc(C)c(S(=O)(=O)/N=C2/C=C(SCC(=O)O)C(=O)c3ccccc32)cc1C,11,70*,2,87*,28,34
Cc1[nH]c2ccccc2c1C(=O)CSC(=S)N1CCOCC1,0,6,.,0,-13,23
Cc1ccc(Nc2nc3ccccc3nc2-n2nc(C)cc2C)cc1,52*,6,-2,5,-16,1
Cc1ccc(-c2nnn3c2nc(Cl)c2ccccc23)cc1,-3,91*,-7,10,-5,-8
COC(=O)[C@@]1(Cc2ccccc2)[C@H]2c3cc(C(=O)N4CCCC4)n(CCSCCO)c3C[C@H]2CN1C(=O)c1ccccc1,4,-6,-2,101*,-13,2
CN(C)N1C(N)=C(C#N)C(c2cccnc2)C2=C1CCCC2=O (stereo not drawn),-10,-17,-3,14,-35,0
CN(C)CCCNC(=S)Nc1ccc(Br)cc1,0,2,.,9,-146,5
Nc1nc(N)c2cc(Sc3ccc4ccccc4c3)ccc2n1,5,20,.,84*,14,17
CC(=O)NCCc1nc2ccccc2n1Cc1cccc(C)c1,-6,1,.,-2,3,15
O=C(COc1ccccc1)Nc1sc2c(c1C(=O)NCc1cccnc1)CCCC2,-37,36,0,-25,59*,13
N#Cc1c(NC(=O)c2ccncc2)sc2c1CCC2,6,14,0,69*,-45,10
CCc1cc2ccc(C)cc2nc1SCC(=O)Nc1cc(C)on1,1,2,-3,-16,-24,18
COc1cc(OC)c2c(c1O)OC(c1ccccc1)CC2=O (stereo not drawn),5,12,-3,54*,-6,14
C#CCOCCOCCOCCNc1nc(N2CCN(C(=O)[C@H](C)n3cc(CCCN=C(N)N)nn3)CC2)nc(N2CCN(C(=O)[C@H](CCCCN)n3cc(CCCC)nn3)CC2)n1,10,89*,-1,40,72*,-5
O=C(CNS(=O)(=O)c1cccs1)NCc1ccccc1,-3,0,0,4,-19,20
O=C(Nc1ccc2ccccc2c1)c1cn(-c2ccccc2)nc1-c1cccs1,-11,3,-2,-34,-13,1
Cc1cc(N)n(-c2ccc3ccccc3c2)n1,-1,9,0,-9,96*,0
CSCCOC(=O)c1[nH]c2c(c1C)C(=O)CC(c1ccco1)C2 (stereo not drawn),6,5,0,58*,-38,7
SMILES,eIF4E-4G inh,14-3-3 Bad PPI,Mcl-1 Bim block,Mcl1-Noxa inh,Mcl1 Bid PPI,Hck Nef HTS
O=C(Oc1ccc2c(c1)OCO2)c1cc2c(s1)CCC2,0,-6,-1,57*,-42,9
N#Cc1c(-n2ccnc2)cccc1-n1ccnc1,2,8,-1,3,-25,2
O=C(O)C1CC(c2ccc(F)cc2)=NO1 (stereo not drawn),-25,-8,-3,63*,-29,0
OCCN1CCN(CC(O)C(F)(F)F)CC1 (stereo not drawn),-6,-25,-1,-6,-42,-7
COc1ccc(O)c(C(=O)c2cc(SCC(=O)O)c3nc4sc5c(c4c(=O)n3c2)CCCC5)c1,39*,46,.,108*,41,24
O=C(COc1ccc2ccccc2c1Br)NC(=S)Nc1cccc(CO)c1,-11,42,-4,5,52*,7
CCc1nnc(NC(=O)c2ccc3ncsc3c2)s1,-5,14,.,41,56*,18
Cc1cccc(CS(=O)(=O)Cc2ccc(C(=O)O)o2)c1,3,8,-5,56*,-2,0
N#Cc1ccsc1NC(=O)COc1ccc(-c2nnco2)cc1,5,4,1,65*,-28,2
COc1cc(NC(=O)c2cccc3c2C(=O)N(Cc2cccnc2)C3)cc(OC)c1OC,2,2,1,26,-2,-1
CC(C)c1onc(C(=O)N2CCN(Cc3ccccc3)CC2)c1[N+](=O)[O-],2,-10,-2,14,-6,-8
CCN(C(=O)COc1cc(=O)n(CC)c2ccccc12)c1cccc(Cl)c1,-8,-6,1,11,0,3
COc1ccc(NC2c3ncccc3C(=O)N2Cc2ccccc2)c(OC)c1 (stereo not drawn),-1,25,6,43,64*,8
COCCNC(=O)CSc1nc2ccc(N3CCOCC3)cc2c(=O)n1CCc1ccccc1,0,6,0,17,-25,10
COc1ccc(C(=O)Nc2nc3ccc4nc(C)sc4c3s2)cc1,-7,62,2,53*,13,3
O=C(NCc1ccco1)C1(c2ccc(Br)cc2)CCCC1,0,1,1,-9,-12,-1
CCCC(=O)Nc1ccc2oc(-c3cccnc3)nc2c1,5,1,-2,-2,86*,1
Cc1ccc(C(=O)c2coc3ccc(O)c(Cl)c23)cc1,.,.,1,26,-72,-15
FC(F)(F)c1ccc(/C=N/N2CCN(Cc3cccc4ccccc34)CC2)cc1,-9,-18,0,-5,-71,0
CCc1ccc(NC(=O)CSc2nc3ccccc3c(=O)n2CCCC(=O)NCCCN2CCOCC2)cc1,2,3,-3,3,-2,-10
Cc1cc(/C=C2\SC(=S)NC2=O)c(C)n1-c1ccc(O)cc1,-2,6,.,29,-84,30
Nc1cccc(-c2nc3ccc(N)cc3s2)c1,-16,-18,14,29,-24,14
Cc1nn(-c2ccccc2)c(Cl)c1/C=N/Nc1ccc(S(=O)(=O)Nc2ccccc2C(=O)O)cc1[N+](=O)[O-],26,88*[fluorescence artefact?],-3,105*,100*,16
